Drawing on PubChem BioAssay (Tox21), this text covers Potency and activation for 40 compounds.

Molecules are shown by their SMILES. Inconclusive results are not listed. Where a call stands in place of a potency, no number is given. Values without a mark were called inactive. Active and inactive are the calls of the source. Calls follow the shape of the dose curve; as a rule, active = well fitted activation curve with a large enough effect in the signal ratio in the repeat runs (not every such curve was filed as active); inconclusive = weak or mixed curves, or effect the other way; inactive = flat fitted curve, though single readings scatter; the % refers to the signal ratio.

Chain of Estrogen receptor beta (Homo sapiens) (Q92731 whole entry, looked up): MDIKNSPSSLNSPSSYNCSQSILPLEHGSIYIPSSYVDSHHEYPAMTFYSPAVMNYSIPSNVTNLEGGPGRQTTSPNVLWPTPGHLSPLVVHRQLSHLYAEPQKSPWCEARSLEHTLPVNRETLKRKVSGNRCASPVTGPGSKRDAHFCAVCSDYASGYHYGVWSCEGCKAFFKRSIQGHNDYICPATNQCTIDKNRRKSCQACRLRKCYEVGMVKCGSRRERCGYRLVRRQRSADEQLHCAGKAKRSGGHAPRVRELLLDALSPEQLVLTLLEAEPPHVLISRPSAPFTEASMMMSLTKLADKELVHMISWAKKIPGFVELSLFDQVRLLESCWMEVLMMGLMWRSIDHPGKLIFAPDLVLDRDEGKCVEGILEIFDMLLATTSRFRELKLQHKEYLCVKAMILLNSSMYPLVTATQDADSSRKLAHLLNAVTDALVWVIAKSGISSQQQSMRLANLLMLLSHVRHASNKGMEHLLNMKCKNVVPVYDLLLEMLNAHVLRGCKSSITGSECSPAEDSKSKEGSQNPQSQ

This assay addresses Estrogen receptor beta (Homo sapiens) (UniProt Q92731). Put plainly: qHTS assay to identify small molecule agonists of the estrogen receptor beta (ER-beta) signaling pathway (AID 1259377). The conditions noted are these: ER-beta-UAS-bla HEK293T, beta-lactamase FRET ratio, 16 h; series mostly up to 92.4 µM. From the text: U.S. Tox21 Program National Center for Advancing Translational Sciences [NCATS] NIH Chemical Genomics Center [NCGC] U.S. Environmental Protection Agency [EPA] National Institutes of Environmental Health Sciences [NIEHS] National Toxicology Program [NTP] U.S. Food and Drug Administration [FDA] Tox21 Assay Overview: Estrogen receptor (ER), a nuclear hormone receptor, plays an important role in development, metabolic homeostasis and reproduction. Two subtypes of ER, ER-alpha and ER-beta, have similar expression patterns with some uniqueness in both types. Endocrine disrupting chemicals (EDCs) and their interactions with steroid hormone receptors like ER causes disruption of normal endocrine function. To identify the compounds that activate ER signaling, an ER beta-UAS-bla GripTite cell line (Life technologies, Madison, WI, USA) containing a beta-lactamase reporter gene under the control of an Upstream Activator Sequence (UAS) was used to screen Tox21 10K compound library.
Tox21 Assay Protocol Summary: ER-beta-UAS-bla HEK293T cells were dispensed at 2,000 cells/5 uL of assay medium containing 2% charcoal stripped FBS per well into black wall/clear-bottom 1536-well plates using a Multidrop Combi (ThermoFisher Scientific, Waltham, MA) dispenser. After the assay plates were incubated at a 37C and 5% CO2 for 6 hr, 23 nL of compounds dissolved in DMSO, positive controls or DMSO only was transferred to the assay plate by a Pintool station (Kalypsys, San Diego, CA). The plates were incubated at 37C and 5% CO2 for 16 hr. Then 1 uL of LiveBLAzerTM B/G FRET substrate was added using a BioRAPTR FRD (Flying Reagent Dispenser, Aurora Discovery, San Diego, CA). After the plates were incubated at room temperature for 2 hours, fluorescence intensity was measured by an Envision plate reader (PerkinElmer, Shelton, CT).
Background: Quantitative high-throughput screening tests each substance at several concentrations.
Consider `CN(C)CCN(C)CCO`, for which the Potency result was “inactive”.
In the case of `CCCCCc1cccc(=O)o1`, the Potency result is “inactive”.
For the compound `[O]=[Mo](=[O])=[O]`, the activation is -1.75% [at 19 µM].
On to `C=CCSSCCC`, for which the Potency result is “inactive”.
On to `COc1ccc(CCO)cc1`, for which the Potency entry was “inactive”.
The same measure, in the same setting: with `CC(C)(CO)C(O)C(=O)NCCCO` (stereo not given) the entry was “inactive”.
As for `CCCC(=O)OC/C=C(\C)CCC=C(C)C`, the Potency entry is “inactive”.
For the compound `CCOCCOCC`, the Potency result is “inactive”.
The same measure, in the same setting: with `O=C1CCC(=O)N1Cl` the entry was “inactive”.
Regarding `CC(=O)O[Si](C)(OC(C)=O)OC(C)=O`, the Potency entry was “inactive”.
As to `CC(=O)C1C(=O)C=C(C)OC1=O` (stereo not given), the Potency entry was “inactive”.
On the same count and under the same terms, the value for `O=C=NCC1CCCC(CN=C=O)C1` (stereo not given) was “inactive”; that for `CC(C)CO` was “inactive”.
Still for that read-out and setting: with `CC(=O)C(C)O` (stereo not given) the entry was “inactive”; with `O=C1CCCCO1`, “inactive”; with `CC(=O)c1cc(C)oc1C`, “inactive”.
The same measure, in the same setting: with `CC1OCCC1=O` (stereo not given) the entry was “inactive”; with `CC12CCC(C1)C(C)(C)C2O` (stereo not given), “inactive”; with `c1ccc(-c2nn[nH]n2)cc1`, “inactive”.
As to `CC(CO)(CO)CO`, the Potency entry is “inactive”.
The same measure, in the same setting: the value for `O=Cc1ccccc1Cl` was “inactive”; that for `CCCSSCCC` was “inactive”; that for `CCCCCCCCCOC(=O)c1ccccc1C(=O)OCCCCCCCCC` was “inactive”.
As to `CC(C)OC(=O)OCOP(=O)(CO[C@H](C)Cn1cnc2c(N)ncnc21)OCOC(=O)OC(C)C`, the Potency entry was “inactive”.
Still for that read-out and setting: with `CC1(C)[C@H]2CC[C@](C)(C2)[C@H]1O` the entry was “inactive”.
On to `O=C(Cn1ccnc1[N+](=O)[O-])NCc1ccccc1`, for which the Potency result was “inactive”.
Still for that read-out and setting: the value for `Cc1c(N)cccc1Cl` was “inactive”.
The same measure, in the same setting: the value for `CCOC(=O)CC1(C)OCC(C)O1` (stereo not given) was “inactive”; that for `O=C(O)CCCCCC(=O)O` was “inactive”; that for `CC(C)[C@H]1CC[C@H](C)C[C@@H]1O` was “inactive”.
Take `CN(C)CC/C=C1/c2ccccc2COc2ccc(CC(=O)O)cc21`: the Potency entry is “inactive”.
`Cc1ccc(C)c([N+](=O)[O-])c1`: the Potency result is “inactive”.
As for `C/C(=C1\CCOC(=O)S1)N(C=O)Cc1cnc(C)nc1N`, the Potency result is “inactive”.
In the case of `COC(=O)c1cccc(Cl)c1`, the Potency result was “inactive”.
As to `C=CCOC(=O)CCCCCC`, the Potency entry was “inactive”.
On the same count and under the same terms, the value for `Cc1cccc(Cl)c1` was “inactive”; that for `CC1(C)Oc2ccc(C#N)cc2[C@@H](N2CCCC2=O)[C@@H]1O` was “inactive”; that for `CC(C)NC(=O)c1ccc(C=O)cc1` was “inactive”.
Turning to `CCC/C=C(\C=O)CC`, the Potency entry was “inactive”.
Turning to `COC(=O)/C=C\C(=O)O`, the Potency result was “inactive”.
